Measured values published in PubChem BioAssay AID624351 (Southern Research Specialized Biocontainment Screening …, 2012).
About 1,400 (58%) of roughly 2,400 compounds were called active. So high a share suggests a set chosen from earlier hits. Some of the results follow. Unmarked numbers belong to inactive results.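 How the source made its calls: active means inhibition of 30% or more at any tested dose; inconclusive means primary hits over the limit that were never retested; inactive means the rest.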

Assay: ADP Hunter readout inhibition without MgcRacGAP – biochemical, coupled enzyme counter-screen, artefact control for MgcRacGAP inhibitor project, dose response (AID 624351);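 further: signal is the ADP detection kit reading of free GDP without any GAP enzyme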;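 on inhibition: 0% = median positive control wells and 100% = median negative control wells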
Settings: fluorescence, no MgcRacGAP; series mostly up to 80 µM; inhibition: at the top concentration

Row | SMILES | inhibition | IC50
1 | C/C(CCc1ccccc1)=N\NC(=O)C1C2CCCCC21 (stereo not given) | 0.53% | 
2 | COc1ccc(S(=O)(=O)N2CCC(N3CCN(Cc4ccccc4)CC3)CC2)cc1 | 24.6% | 
3 | c1ccc(OCCCN2CCCC2)cc1 | 19.4% | 
4 | O=C(c1ccccc1)c1ccc(C(=O)N2CCN(c3ccc(O)cc3)CC2)cc1 |  | 39 µM (active)
5 | O=C(O)c1cccc(N2C(=O)/C(=C/c3ccc(SCc4ccc(Cl)cc4)o3)SC2=S)c1 | 1.08% | 
6 | COc1ccc(CNCC(=O)Nc2cc(OC)cc(OC)c2)cc1 | 20.6% | 
7 | CCOc1ccc(C2NC(=O)C(C#N)=C(S)N2c2ccc(OC)cc2)cc1OC (stereo not given) | 2.78% | 
8 | CCN(CC)c1ccc(/C=N/N2CCOCC2)cc1 |  | 40.3 µM (active)
9 | CCN1CCN(CC(=O)Nc2ccc(C)c(Br)c2)CC1 | 19.2% | 
10 | O=C1ON=C(c2ccccc2)/C1=C/c1ccco1 | -3.67% | 
11 | CCN(Cc1ccccc1)C(c1ccc(C)cc1)c1nnnn1C(C)(C)CC (stereo not given) | 1.68% | 
12 | COc1cc(/C=C/C(=O)OCC(=O)c2ccc[nH]2)ccc1O |  | 25.9 µM (active)
13 | Oc1ccc(-c2cn3c(n2)SCC3)cc1 |  | 19.5 µM (active)
14 | COc1cc2c(cc1OC)C(/C=C/c1ccco1)=NCC2 | 3.65% | 
15 | CCCCn1c(=S)[nH]c2c(=O)n(C)c(=O)n(C)c21 |  | 15.6 µM (active)
16 | C=CCc1cccc(Cl)c1OCCCNC1CCCC1 | 8.95% | 
17 | COc1cc(/C=N/N(C)c2ccccc2)ccc1O |  | 17.3 µM (active)
18 | COc1ccccc1N1CCN(CC(=O)c2ccc(F)cc2)CC1 | -12.8% | 
19 | CCOC(=O)c1c(N)sc2c(O)c(Br)ccc12 |  | 58.1 µM (active)
20 | CC(C(=O)NC(=O)NC1CCCCC1)N1CCN(c2ccc(O)cc2)CC1 (stereo not given) |  | 69.7 µM (active)
21 | Cc1ccc(/C=N/Nc2ccc(C(=O)O)cc2)s1 |  | 79.7 µM (active)
22 | Cc1sc2ncnc(N(C)CCc3ccccn3)c2c1C | 23.9% | 
23 | O=C1NC(=S)S/C1=C\C=C\c1ccc([N+](=O)[O-])o1 | 6.48% | 
24 | CC[N+](CC)(CC)CCCCOc1ccc2c(c1)C(=O)c1cc(OCCCC[N+](CC)(CC)CC)ccc1-2 | 8.56% | 
25 | C=CCN1C(=O)CSC1=Nc1ccc(O)cc1 |  | 28.9 µM (active)
26 | CN1CCN(/N=C/c2nc(-c3ccc(Cl)cc3)n3ccccc23)CC1 |  | 41.9 µM (active)
27 | Cc1nnc(N=c2ssnc2Cl)o1 | 15.3% | 

Row | SMILES | inhibition | IC50
28 | Cc1cccc2c(N)c3c(nc12)N(C)CC3 | -29.6% | 
29 | Nc1ccc(N2CCN(c3ccc(Cl)c(Cl)c3)CC2)cc1 |  | 20.5 µM (active)
30 | CCc1ccc(CNc2ccc(N3CCN(C(C)=O)CC3)cc2)cc1 |  | 9.1 µM (active)
31 | C=CCn1c(=O)/c(=C/c2ccc(O)cc2)s/c1=C(/C#N)c1nnc2n1CCCCC2 |  | 58.7 µM (active)
32 | CNC(=S)Nc1ccc(Nc2ccccc2)cc1 |  | 71.8 µM (active)
33 | CC(C(=O)NCC(=O)Nc1ccc(F)c(F)c1F)N1CCN(c2ccc(O)cc2)CC1 (stereo not given) |  | 54.3 µM (active)
34 | CCN(CC)C(=O)C1CCCN(Cc2ccc3c(c2)OCO3)C1 (stereo not given) | 11.7% | 
35 | COc1cc(/C=C/c2sc3ccccc3[n+]2CCCS(=O)(=O)[O-])ccc1O |  | 22.2 µM (active)
36 | C#CCOCCOCCOCCNc1nc(N2CCN(C(=O)[C@H](CCCCN)n3cc([C@@H](N)C(C)CC)nn3)CC2)nc(N2CCN(C(=O)[C@H](Cc3cc4ccccc4[nH]3)n3cc([C@@H](N)C(C)CC)nn3)CC2)n1 (stereo not given in full) | 2.45% | 
37 | CCCCOc1ccc(NC(=O)CN2CCN(CC)CC2)cc1 | 29.1% | 
38 | COc1ccc(NC(=O)c2cc3ccc(O)cc3o/c2=N\O)cc1 |  | 57.4 µM (active)
39 | O=C(CSc1nnnn1C1CC1)N1CCN(c2ccc(O)cc2)CC1 |  | 31.5 µM (active)
40 | CC[n+]1ccc(/C=C/c2ccc(N(C)C)cc2)c2ccccc21 |  | 47 µM (active)
41 | COc1cc(N)c2ncccc2c1OC |  | 63.8 µM (active)
42 | COc1ccc(Cn2nnnc2C(c2cccnc2)N2CCN(c3ccc(O)cc3)CC2)cc1 (stereo not given) |  | 50.3 µM (active)
43 | CN(C)c1ccc(NC(=O)COC(=O)c2ccc3c(c2)OCO3)cc1 |  | 67 µM (active)
44 | CC(C(=O)N(C)Cc1ccccc1)N1CCN(C/C=C/c2ccccc2)CC1 (stereo not given) | 18% | 
45 | CCN1C(=O)/C(=C2/C=Cc3cc(C)ccc3N2CC)N(C)C1=S |  | 50.7 µM (active)
46 | Nn1c(=S)[nH]c2sc3c(c2c1=O)CCCC3 |  | 67.3 µM (active)
47 | CCOC(=O)C1CCCN(C2=NC(=O)/C(=C/c3ccc(O)c(OC)c3)S2)C1 (stereo not given) |  | 22.8 µM (active)
48 | COc1cccc(Oc2cn[nH]c2-c2ccc(O)cc2O)c1 |  | 52.5 µM (active)
49 | CC1CC(C)CN(C2CCN(Cc3cccnc3)CC2)C1 (stereo not given) | 29.8% | 
50 | COc1ccccc1CN1CCN(C(=O)c2ccncc2)CC1 | 18.7% | 
51 | O=C1Nc2ccccc2C1=Nc1ccc2[nH]c3ccccc3c2c1 |  | 23.4 µM (active)
52 | COc1cc(/C=C/C=C2/CC/C(=C/C=C/c3ccc(O)c(OC)c3)C2=O)ccc1O | -16.6% | 
53 | C/C(CC(=O)Nc1ccc(N(C)C)cc1)=N\NC(=O)c1ccc([N+](=O)[O-])cc1 |  | 59.5 µM (active)
54 | O=C(Cc1ccc(Cl)cc1)N/N=C/c1ccc(O)c(O)c1 |  | 19.4 µM (active)

Row | SMILES | inhibition | IC50
55 | COc1ccc(NC2CCCN(C(=O)CSc3ccccc3)C2)cc1OC (stereo not given) |  | 68.5 µM (active)
56 | NS(=O)(=O)c1ccc(CCNCC(=O)N2CCC(Cc3ccccc3)CC2)cc1 | 11.3% | 
57 | CCc1c(C)nc(N2CCN(c3ccc(OC)cc3)CC2)[nH]c1=O | 24.9% | 
58 | C(=N\Nc1nc2ccccc2[nH]1)/c1c[nH]c2ccccc12 |  | 37.6 µM (active)
59 | Oc1ccc(/C=N/Nc2ccnc3cc(Cl)ccc23)cc1O |  | 40.3 µM (active)
60 | CN1CC(=O)N(CC(=O)Nc2ccc(N(C)C)cc2)c2ccccc2C1=O |  | 58.4 µM (active)
61 | O=C(CNC(=O)c1ccco1)N/N=C/c1ccc(O)cc1O |  | 78.5 µM (active)
62 | CCN1CCN(CCOc2ccccc2OCc2ccccc2)CC1 | 21.5% | 
63 | CN(C)c1ccc(C=c2c3ccccc3n3c2cc(-c2ccc(Cl)cc2)[n+]3C)cc1 | 23.3% | 
64 | COc1ccc(-n2sc3ccccc3c2=O)cc1 | 10.5% | 
65 | CCOc1ccc(N(CCCCO)C(=S)NC(=O)c2ccc(C)c(Br)c2)cc1 | 27.4% | 
66 | O=C1CCCCCN1Sc1ccccc1 | 3.55% | 
67 | CC1=NN(c2ccccc2)C(=O)C1/C=C1\NC(=S)NC1=O (stereo not given) | 27.2% | 
68 | O=c1c2ccc(F)cc2sn1-c1ccccc1 | 22.8% | 
69 | COc1ccc(CNC(=O)CN(C)Cc2ccc(C(C)(C)C)cc2)cc1 | 24.6% | 
70 | COc1cc(/C=N/NC(=O)CCc2n[nH]c(=O)[nH]c2=O)ccc1O |  | 35.4 µM (active)
71 | COc1ccc(CN2CCN(Cc3cccc(F)c3)CC2)cc1OC | 13% | 
72 | CN1CCN(/N=C/c2nc(-c3ccccc3)n3ccccc23)CC1 |  | 35.6 µM (active)
73 | COc1cc(CN2CCN(C(=O)CC(C)C)CC2)cc(OC)c1O | 22.5% | 
74 | COc1ccc2[nH]c3c(C)c4ccncc4c(C)c3c2c1 | 7.02% | 
75 | Cc1cc(Cl)cc(C)c1OCCOCCNCc1ccccc1 | 16.7% | 
76 | COc1ccc(/C=N/Nc2cc(C)nc3c(C)cccc23)cc1 | 9.08% | 
77 | CCN(CC)CCOC(=O)c1ccc(N/C=C(/C#N)c2nc(-c3ccc4c(c3)OCO4)cs2)cc1 | 5.24% | 
78 | COc1cc2c(cc1NC(=O)C(Cl)Cl)-c1ccc(NC(=O)C(Cl)Cl)cc1C2 |  | 71.4 µM (active)
79 | C=CCN=c1scc(C)n1/N=C/c1ccc(O)c(O)c1 |  | 15.4 µM (active)
80 | Cc1cc(C)cc(-n2c3nc4ccccc4nc3c3c(=O)n(Cc4ccco4)cnc32)c1 | -1.1% | 
81 | Cc1nc(Nc2ccc(O)cc2)c2c3c(sc2n1)CCCC3 |  | 27.9 µM (active)

Row | SMILES | inhibition | IC50
82 | Oc1ccc(/C=N/Nc2ncnc3c2ncn3Cc2ccccc2)cc1O |  | 40.7 µM (active)
83 | O=C(/C=C/c1ccc([N+](=O)[O-])cc1)/C=C/c1ccco1 | -25.6% | 
84 | Nc1ccc2nc(-c3ccc(Cl)cc3)[nH]c2c1 |  | 67.3 µM (active)
85 | O=C(CNCC1CCCO1)Nc1ccc(N2CCCCCC2)cc1 (stereo not given) | 29.8% | 
86 | O=C(CNC(=O)c1ccccc1Br)N/N=C/c1ccc(O)cc1 |  | 54.3 µM (active)
87 | CS(=O)(=O)N1CCN(C2C3CC4CC(C3)CC2C4)CC1 (stereo not given) | 19.5% | 
88 | NNc1cc([N+](=O)[O-])cc2c1C(=O)N(Cc1ccccc1)S2=O (stereo not given) | -2.56% | 
89 | COc1cc(/C=N/NC(=O)c2ccc(N3CCCC3=O)cc2)ccc1O |  | 31.5 µM (active)
90 | O=C(CNC1CCCCCC1)Nc1ccccc1N1CCOCC1 | 13.8% | 
91 | O=C1CCN(c2ccccc2)N1 | -2.46% | 
92 | C=CCOc1ccccc1CN1CCCN(C)CC1 | 15.9% | 
93 | Cc1c(Cl)sn(-c2ccc(Cl)cc2)c1=O | 9.28% | 
94 | O=C(Nc1ccc(O)cc1)c1ccccc1OCc1ccccc1 |  | 44.8 µM (active)
95 | O=C(CN1CCN(c2ccc(O)cc2)CC1)NCC(=O)Nc1ccc(F)c(F)c1F |  | 61.8 µM (active)
96 | CCOc1cc(/C=N/NC(=O)Nc2ccccc2)ccc1O |  | 33 µM (active)
97 | c1nc(SSc2ncnc3nc[nH]c23)c2[nH]cnc2n1 | -4.3% | 
98 | COc1ccc(N2CCC(CNC(=S)Nc3cc(C)cc(C)c3)C2)cc1 (stereo not given) | 28% | 
99 | CCOc1cc(/C=N/Nc2ncc(C)c(=O)[nH]2)ccc1O |  | 38.9 µM (active)
100 | Cc1cc(Cl)c(OCCOCCN2CCN(C)CC2)c(Br)c1 | 24.2% | 
101 | COc1cc2oc(-c3ccc(O)cc3)cc(=O)c2c(OC)c1O |  | 21.9 µM (active)
102 | C[N+](C)(C)CCC(=O)N1C/C(=C/c2ccccc2)C(=O)/C(=C\c2ccccc2)C1 | -3.71% | 
103 | O=c1[nH]c(/C=C\c2ccc(O)cc2)nc(O)c1[N+](=O)[O-] |  | 43.4 µM (active)
104 | COc1cc(/C=C/C(=O)OCC(=O)N2CCCc3ccccc32)ccc1O |  | 27.8 µM (active)
105 | CN=c1scc(C)n1/N=C/c1cc(Br)c(O)c(OC)c1 |  | 12.6 µM (active)
